Results taken from the supplement of paper PMC4466140.

B1: unnamed (peptide)
chain: RSRRSSFAYPQQVAI
B2: unnamed (peptide)
chain: LKVTPGRRAPTISKI
B3: unnamed (peptide)
chain: RKRRTHLRLPLIRSN

Biological target: AgAbp1
Test: SPOT peptide array binding signal intensity (averaged, normalized) (arbitrary units (background-subtracted, floor 0; scale differs between SH3 domains)); higher = stronger binding of the SH3 domain to the peptide
Experimental: (§1)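 GST-tagged SH3 domains from S. cerevisiae (Sc), A. gossypii (Ag), C. albicans (Ca) and S. pombe (Sp) were incubated at 10 ug/ml overnight at 4 C on cellulose SPOT membranes carrying 292 synthetic 15-mer peptides mined from the S. cerevisiae proteome (cysteines replaced by serines). Binding was detected with anti-GST antibody, HRP secondary and chemiluminescence, quantified with Genespotter, and reported as normalized spot intensities averaged over biological replicates.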

Binder	SPOT peptide array binding signal intensity
B1	22
B2	22
B3	23

Biological target: AgBbc1
Test: as above
Experimental: as §1

Binder	SPOT peptide array binding signal intensity
B1	64
B2	41
B3	105

Biological target: AgBem1-D1
Test: as above
Experimental: as §1

Binder	SPOT peptide array binding signal intensity
B1	91.5
B2	63.5
B3	130

Biological target: AgBzz1-D1
Test: as above
Experimental: as §1

Binder	SPOT peptide array binding signal intensity
B1	32
B2	81
B3	2

Biological target: AgBzz1-D2
Test: as above
Experimental: as §1

Binder	SPOT peptide array binding signal intensity
B1	50.5
B2	24
B3	34.5

Biological target: AgCyk3
Test: as above
Experimental: as §1

Binder	SPOT peptide array binding signal intensity
B1	1
B2	3
B3	2

Biological target: AgFus1
Test: as above
Experimental: as §1

Binder	SPOT peptide array binding signal intensity
B1	200
B2	22
B3	1070

Biological target: AgHof1
Test: as above
Experimental: as §1

Binder	SPOT peptide array binding signal intensity
B1	33.5
B2	15
B3	107

Biological target: AgHse1
Test: as above
Experimental: as §1

Binder	SPOT peptide array binding signal intensity
B1	254
B2	18.5
B3	1100

Biological target: AgLsb1
Test: as above
Experimental: as §1

Binder	SPOT peptide array binding signal intensity
B1	2.5
B2	≤ 0
B3	≤ 0

Biological target: AgLsb4
Test: as above
Experimental: as §1

Binder	SPOT peptide array binding signal intensity
B1	39.5
B2	≤ 0
B3	137

Biological target: AgMyo5
Test: as above
Experimental: as §1

Binder	SPOT peptide array binding signal intensity
B1	6.25
B2	5.5
B3	0.5

Biological target: AgNbp2
Test: as above
Experimental: as §1

Binder	SPOT peptide array binding signal intensity
B1	39
B2	1920
B3	63.8

Biological target: AgRvs167
Test: as above
Experimental: as §1

Binder	SPOT peptide array binding signal intensity
B1	2.33
B2	1.17
B3	2.83

Biological target: AgSho1
Test: as above
Experimental: as §1

Binder	SPOT peptide array binding signal intensity
B1	9
B2	≤ 0
B3	37.5

Biological target: AgSla1-D1-D2
Test: as above
Experimental: as §1

Binder	SPOT peptide array binding signal intensity
B1	63.5
B2	7.5
B3	29.5

Biological target: AgSla1-D3
Test: as above
Experimental: as §1

Binder	SPOT peptide array binding signal intensity
B1	4.5
B2	1
B3	2.25

Biological target: CaAbp1-D1
Test: as above
Experimental: as §1

Binder	SPOT peptide array binding signal intensity
B1	170
B2	435
B3	243

Biological target: CaAbp1-D2
Test: as above
Experimental: as §1

Binder	SPOT peptide array binding signal intensity
B1	152
B2	160
B3	301

Biological target: CaBbc1
Test: as above
Experimental: as §1

Binder	SPOT peptide array binding signal intensity
B1	258
B2	247
B3	211

Biological target: CaBem1-D1
Test: as above
Experimental: as §1

Binder	SPOT peptide array binding signal intensity
B1	20.5
B2	5
B3	41.5

Biological target: CaBzz1-D1
Test: as above
Experimental: as §1

Binder	SPOT peptide array binding signal intensity
B1	84.5
B2	154
B3	73.5

Biological target: CaBzz1-D2
Test: as above
Experimental: as §1

Binder	SPOT peptide array binding signal intensity
B1	102
B2	148
B3	71

Biological target: CaCyk3
Test: as above
Experimental: as §1

Binder	SPOT peptide array binding signal intensity
B1	9
B2	18
B3	20

Biological target: CaFus1
Test: as above
Experimental: as §1

Binder	SPOT peptide array binding signal intensity
B1	262
B2	≤ 0
B3	1220

Biological target: CaHof1
Test: as above
Experimental: as §1

Binder	SPOT peptide array binding signal intensity
B1	≤ 0
B2	0.5
B3	0.25

Biological target: CaHse1
Test: as above
Experimental: as §1

Binder	SPOT peptide array binding signal intensity
B1	4.5
B2	0.5
B3	29.6

Biological target: CaLsb1
Test: as above
Experimental: as §1

Binder	SPOT peptide array binding signal intensity
B1	1.5
B2	≤ 0
B3	≤ 0

Biological target: CaLsb4
Test: as above
Experimental: as §1

Binder	SPOT peptide array binding signal intensity
B1	70.5
B2	≤ 0
B3	85

Biological target: CaMyo5
Test: as above
Experimental: as §1

Binder	SPOT peptide array binding signal intensity
B1	7.25
B2	6.25
B3	0.5

Biological target: CaNbp2
Test: as above
Experimental: as §1

Binder	SPOT peptide array binding signal intensity
B1	130
B2	2720
B3	406

Biological target: CaRvs167
Test: as above
Experimental: as §1

Binder	SPOT peptide array binding signal intensity
B1	5.67
B2	1.5
B3	19

Biological target: CaRvs167-3
Test: as above
Experimental: as §1

Binder	SPOT peptide array binding signal intensity
B1	13.5
B2	27.5
B3	42

Biological target: CaSho1
Test: as above
Experimental: as §1

Binder	SPOT peptide array binding signal intensity
B1	66.5
B2	15.5
B3	478

Biological target: CaSla1-D1-D2
Test: as above
Experimental: as §1

Binder	SPOT peptide array binding signal intensity
B1	55
B2	56
B3	≤ 0

Biological target: CaSla1-D3
Test: as above
Experimental: as §1

Binder	SPOT peptide array binding signal intensity
B1	2.25
B2	1.5
B3	4.62

Biological target: ScAbp1
Test: as above
Experimental: as §1

Binder	SPOT peptide array binding signal intensity
B1	27.5
B2	21
B3	27

Biological target: ScBbc1
Test: as above
Experimental: as §1

Binder	SPOT peptide array binding signal intensity
B1	24.5
B2	1.75
B3	31.1

Biological target: ScBem1-D1
Test: as above
Experimental: as §1

Binder	SPOT peptide array binding signal intensity
B1	79.5
B2	9
B3	61.2

Biological target: ScBzz1-D1
Test: as above
Experimental: as §1

Binder	SPOT peptide array binding signal intensity
B1	37
B2	26
B3	15.5

Biological target: ScBzz1-D2
Test: as above
Experimental: as §1

Binder	SPOT peptide array binding signal intensity
B1	28
B2	5.5
B3	21.2

Biological target: ScCyk3
Test: as above
Experimental: as §1

Binder	SPOT peptide array binding signal intensity
B1	69
B2	10
B3	98

Biological target: ScFus1
Test: as above
Experimental: as §1

Binder	SPOT peptide array binding signal intensity
B1	157
B2	0.5
B3	573

Biological target: ScHof1
Test: as above
Experimental: as §1

Binder	SPOT peptide array binding signal intensity
B1	0.5
B2	≤ 0
B3	2.75

Biological target: ScHse1
Test: as above
Experimental: as §1

Binder	SPOT peptide array binding signal intensity
B1	644
B2	99
B3	1680

Biological target: ScLsb1
Test: as above
Experimental: as §1

Binder	SPOT peptide array binding signal intensity
B1	1
B2	≤ 0
B3	0.25

Biological target: ScLsb2
Test: as above
Experimental: as §1

Binder	SPOT peptide array binding signal intensity
B1	7.5
B2	3
B3	1

Biological target: ScLsb3
Test: as above
Experimental: as §1

Binder	SPOT peptide array binding signal intensity
B1	59
B2	21.5
B3	532

Biological target: ScLsb4
Test: as above
Experimental: as §1

Binder	SPOT peptide array binding signal intensity
B1	24.5
B2	≤ 0
B3	29.8

Biological target: ScMyo3
Test: as above
Experimental: as §1

Binder	SPOT peptide array binding signal intensity
B1	3.5
B2	39.5
B3	≤ 0

Biological target: ScMyo5
Test: as above
Experimental: as §1

Binder	SPOT peptide array binding signal intensity
B1	8.5
B2	20.2
B3	0.625

Biological target: ScNbp2
Test: as above
Experimental: as §1

Binder	SPOT peptide array binding signal intensity
B1	141
B2	4490
B3	164

Biological target: ScPex13
Test: as above
Experimental: as §1

Binder	SPOT peptide array binding signal intensity
B1	10
B2	≤ 0
B3	1.12

Biological target: ScRvs167
Test: as above
Experimental: as §1

Binder	SPOT peptide array binding signal intensity
B1	8.33
B2	0.333
B3	16.8

Biological target: ScSho1
Test: as above
Experimental: as §1

Binder	SPOT peptide array binding signal intensity
B1	304
B2	33
B3	1440

Biological target: ScSla1-D1-D2
Test: as above
Experimental: as §1

Binder	SPOT peptide array binding signal intensity
B1	339
B2	61.5
B3	268

Biological target: ScSla1-D3
Test: as above
Experimental: as §1

Binder	SPOT peptide array binding signal intensity
B1	20.2
B2	32.8
B3	9.5

Biological target: SpAbp1-D1
Test: as above
Experimental: as §1

Binder	SPOT peptide array binding signal intensity
B1	36
B2	170
B3	91.2

Biological target: SpBbc1
Test: as above
Experimental: as §1

Binder	SPOT peptide array binding signal intensity
B1	3.5
B2	1
B3	2.5

Biological target: SpBzz1-D1
Test: as above
Experimental: as §1

Binder	SPOT peptide array binding signal intensity
B1	169
B2	332
B3	189

Biological target: SpBzz1-D2
Test: as above
Experimental: as §1

Binder	SPOT peptide array binding signal intensity
B2	1.25
B3	≤ 0

Biological target: SpCyk3
Test: as above
Experimental: as §1

Binder	SPOT peptide array binding signal intensity
B2	1.5
B3	2

Biological target: SpHof1
Test: as above
Experimental: as §1

Binder	SPOT peptide array binding signal intensity
B2	37.8
B3	299

Biological target: SpHof1-2
Test: as above
Experimental: as §1

Binder	SPOT peptide array binding signal intensity
B2	0.5
B3	9

Biological target: SpHof1-3
Test: as above
Experimental: as §1

Binder	SPOT peptide array binding signal intensity
B2	165
B3	1060

Biological target: SpHse1
Test: as above
Experimental: as §1

Binder	SPOT peptide array binding signal intensity
B2	67.8
B3	622

Biological target: SpLsb1
Test: as above
Experimental: as §1

Binder	SPOT peptide array binding signal intensity
B2	≤ 0
B3	0.5

Biological target: SpLsb4
Test: as above
Experimental: as §1

Binder	SPOT peptide array binding signal intensity
B2	30
B3	260

Biological target: SpMyo1
Test: as above
Experimental: as §1

Binder	SPOT peptide array binding signal intensity
B2	352
B3	9

Biological target: SpNbp2
Test: as above
Experimental: as §1

Binder	SPOT peptide array binding signal intensity
B2	8
B3	350

Biological target: SpPex13
Test: as above
Experimental: as §1

Binder	SPOT peptide array binding signal intensity
B2	≤ 0
B3	13

Biological target: SpRvs167
Test: as above
Experimental: as §1

Binder	SPOT peptide array binding signal intensity
B2	≤ 0
B3	9.33

Biological target: SpSla1-D1-D2
Test: as above
Experimental: as §1

Binder	SPOT peptide array binding signal intensity
B2	4
B3	≤ 0

Biological target: SpSla1-D3
Test: as above
Experimental: as §1

Binder	SPOT peptide array binding signal intensity
B2	≤ 0
B3	≤ 0
